# Measured values taken from PubChem BioAssay (NCI).
# This is part of a sample that, as a whole, favours compounds with a hit. Of some 79,000 tested, about 15% had one in any assay. Unmarked numbers belong to inactive results. The source made the active and inactive calls. No stated cut-off is given here; in the data, active means growth inhibition above about 70%; inactive means the rest.
# Tests used:
# [1] = NCI Yeast Anticancer Drug Screen. Data for the rad50 strain (AID 155);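 further: 0% = growth of vehicle-only cultures of the same strain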; conditions: S. cerevisiae rad50 strain growth inhibition, stronger effect = higher value
# Outline: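 Vehicle-treated cultures provide the reference for the growth inhibition reported for compound-exposed, repair-deficient yeast.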
# [2] = NCI Yeast Anticancer Drug Screen. Data for the mec2-1 strain (AID 157); conditions: S. cerevisiae mec2-1 strain, stronger effect = higher value
# Outline: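 Using mec2-1 yeast: add compound, measure growth, express inhibition versus vehicle-treated cultures.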
# [3] = NCI Yeast Anticancer Drug Screen. Data for the sgs1 mgt1 strain (AID 161);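 further: 0% = growth of cultures given vehicle only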; conditions: S. cerevisiae sgs1 mgt1 strain, stronger effect = higher value
# Outline: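 Compounds are added to genetically altered yeast, and growth is compared with cultures given vehicle alone to give percent inhibition.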
# [4] = NCI Yeast Anticancer Drug Screen. Data for the cln2 rad14 strain (AID 165);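 further: 0% = growth equal to vehicle treated cultures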; conditions: S. cerevisiae cln2 rad14 strain, stronger effect = higher value
# Outline: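 Yeast strain cln2 rad14, bearing defects in cell cycle control and DNA repair, serves as the test system; values reflect growth inhibition compared with vehicle.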
# [5] = NCI Yeast Anticancer Drug Screen. Data for the bub3 strain (AID 167); conditions: S. cerevisiae bub3 mutant strain, stronger effect = higher value
# Outline: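 Mutant yeast screening strain plus compound; vehicle-treated cultures serve as the 0% inhibition reference.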
# [6] = NCI Yeast Anticancer Drug Screen. Data for the mlh1 rad18 strain (AID 175); conditions: S. cerevisiae mlh1 rad18 strain growth inhibition, stronger effect = higher value
# Outline: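 Steps: expose repair-defective yeast to compound; measure growth; express inhibition against vehicle-treated controls.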
# [7] = at 5.0 µM (retest, dose inferred, filed as 0.5)
# [8] = at 50.0 µM (retest, dose inferred, filed as 5.0)
SMILES,"growth inhibition [1, 7]","growth inhibition [1, 8]",growth inhibition ([1]; at 50.0 µM),"growth inhibition [2, 7]","growth inhibition [2, 8]",growth inhibition ([2]; at 50.0 µM),"growth inhibition [3, 7]","growth inhibition [3, 8]",growth inhibition ([3]; at 50.0 µM),"growth inhibition [4, 7]","growth inhibition [4, 8]",growth inhibition ([4]; at 50.0 µM),"growth inhibition [5, 7]","growth inhibition [5, 8]",growth inhibition ([5]; at 50.0 µM),"growth inhibition [6, 7]","growth inhibition [6, 8]",growth inhibition ([6]; at 50.0 µM)
OCCc1ccc(-n2cnc3c(Nc4ccc(Cl)cc4)ncnc32)cc1,-3%,95% (active),47.2%,-4%,95% (active),43%,-4%,91% (active),44.8%,-18%,94% (active),17.8%,7%,96% (active),83.8% (active),3%,95% (active),47%
CC(C)CCOC(=O)Nc1cccc(Cl)c1,2%,76% (active),62.1%,-4%,11%,12.8%,0%,36%,66.2%,1%,-8%,13.2%,47%,17%,-0.75%,4%,33%,44%
Cc1cc2nc3[nH]c4c(Cl)cc(Cl)cc4c3nc2cc1C,26%,28%,-36.8%,14%,10%,-28.6%,3%,3%,-7.3%,-10%,5%,56.4%,-4%,8%,-70.8%,4%,19%,-20.6%
O=C1Nc2ccccc2SC1c1ccccc1 (stereo unspecified),3%,97% (active),98.2% (active),15%,99% (active),99.6% (active),-2%,99% (active),99.5% (active),10%,99% (active),98.8% (active),19%,98% (active),99.3% (active),10%,99% (active),98.8% (active)
CC(C)(C)C(=O)OCC(=O)c1ccc(-c2ccccc2)cc1,-2%,-6%,11%,-6%,-6%,-0.25%,-2%,-4%,13.7%,-9%,-13%,-4.6%,73% (active),86% (active),65%,-4%,-8%,3.75%
c1ccc(Cn2nnc(-c3ccccc3)c2-c2ccccc2)cc1,-2%,90% (active),90.6% (active),-12%,97% (active),87.6% (active),-6%,96% (active),85.6% (active),6%,97% (active),87.8% (active),17%,96% (active),94% (active),14%,94% (active),87.5% (active)
CCCCC1(C(O)CC)Sc2ccccc2N1C (stereo unspecified),-7%,24%,31.8%,2%,82% (active),41.5%,-2%,83% (active),50.6%,1%,36%,65.9%,-14%,67%,61.6%,-12%,90% (active),56%
